Among all 310,000 compounds or so, about 14,000 (4.5%) showed an effect of 50% or more. Effects have a minus sign here. The full list was thinned out, with strong results kept by preference.
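Further: peak tail current of the secondary pulse compared with the same well before compound.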

For this assay, the target named is human ether-à-go-go-related gene (hERG) potassium channel (human, UniProt Q12809). The experiment in a line: primary screen, population patch clamp on CHO cells stably expressing hERG; higher = less effect of the substance.
Chain of human ether-à-go-go-related gene (hERG) potassium channel (Q12809 whole entry, looked up): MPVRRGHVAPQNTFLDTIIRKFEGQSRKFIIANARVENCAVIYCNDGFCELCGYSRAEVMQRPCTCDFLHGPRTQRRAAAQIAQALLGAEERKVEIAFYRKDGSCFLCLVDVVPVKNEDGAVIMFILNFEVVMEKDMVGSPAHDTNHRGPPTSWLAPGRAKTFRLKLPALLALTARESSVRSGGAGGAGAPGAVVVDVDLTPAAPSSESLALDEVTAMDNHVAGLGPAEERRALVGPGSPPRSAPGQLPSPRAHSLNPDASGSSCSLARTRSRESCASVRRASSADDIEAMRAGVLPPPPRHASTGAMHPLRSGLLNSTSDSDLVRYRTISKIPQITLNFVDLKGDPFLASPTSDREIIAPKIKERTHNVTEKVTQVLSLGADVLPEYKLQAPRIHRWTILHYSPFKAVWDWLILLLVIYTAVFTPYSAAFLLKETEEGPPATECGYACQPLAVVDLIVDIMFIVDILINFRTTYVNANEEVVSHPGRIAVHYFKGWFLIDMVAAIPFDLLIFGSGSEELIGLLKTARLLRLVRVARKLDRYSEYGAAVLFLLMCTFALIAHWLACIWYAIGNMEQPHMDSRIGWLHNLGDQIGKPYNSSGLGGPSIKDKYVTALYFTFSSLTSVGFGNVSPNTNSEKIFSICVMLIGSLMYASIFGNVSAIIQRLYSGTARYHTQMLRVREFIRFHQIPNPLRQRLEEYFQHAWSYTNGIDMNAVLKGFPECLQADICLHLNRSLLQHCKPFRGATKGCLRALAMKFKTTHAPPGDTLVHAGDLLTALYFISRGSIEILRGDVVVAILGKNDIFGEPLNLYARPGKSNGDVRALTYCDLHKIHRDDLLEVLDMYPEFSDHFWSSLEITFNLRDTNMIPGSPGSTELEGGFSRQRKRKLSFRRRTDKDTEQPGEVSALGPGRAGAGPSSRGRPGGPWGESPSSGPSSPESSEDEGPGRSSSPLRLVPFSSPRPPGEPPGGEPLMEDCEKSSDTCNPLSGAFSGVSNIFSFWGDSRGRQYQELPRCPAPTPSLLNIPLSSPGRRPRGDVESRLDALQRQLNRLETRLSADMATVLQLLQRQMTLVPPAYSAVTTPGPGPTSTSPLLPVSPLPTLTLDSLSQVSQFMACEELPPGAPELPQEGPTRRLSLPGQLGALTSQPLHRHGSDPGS
`O=C(Nc1ccc(Cl)cc1)c1cccnc1N1CCCCC1`: the “hERG current change (%, negative = inhibition) at 10uM” value came to -13.3%.

As for `CCOC(=O)c1cnc(SCC(=O)N2CCN(C(=O)c3ccco3)CC2)nc1N`, the “hERG current change (%, negative = inhibition) at 10uM” value is -29.3%.

Take `O=C(O)C(=O)O.c1ccc(CNc2nc(CN3CCOCC3)nc3scc(-c4ccccc4)c23)cc1`: the “hERG current change (%, negative = inhibition) at 10uM” value is reported as -20.6%.

In the case of `Cc1ccc(-c2noc(CN3CCC(C(N)=O)CC3)n2)cc1`, the “hERG current change (%, negative = inhibition) at 10uM” value was 21.9%.

For `CC(C)C(OC(=O)CN1C(=O)COc2ccccc21)C(=O)NC1CCCCC1` (stereo not shown), the “hERG current change (%, negative = inhibition) at 10uM” value is -9.89%.

For `CNC(=O)NC(=O)COC(=O)CCCOc1ccc(OC)cc1`, the “hERG current change (%, negative = inhibition) at 10uM” value came to 20.5%.

Regarding `Cc1ccc(C)n1-c1ccc(N2CCOCC2)nc1`, the “hERG current change (%, negative = inhibition) at 10uM” value turned out to be -1.52%.

With `CCC(=O)NC1CC2CCCC(C1)N2Cc1ccc(C)cc1` (stereo not shown), the “hERG current change (%, negative = inhibition) at 10uM” value is recorded as -37.4%.

As to `Cc1cccn2c(CN(C)CC3CCCCO3)c(C(=O)N3CCCCC3)nc12` (stereo not shown), the “hERG current change (%, negative = inhibition) at 10uM” value is 20.9%.

`CCOc1cc(-c2noc(CCC(=O)NCCc3ccccc3)n2)ccc1OC`: the “hERG current change (%, negative = inhibition) at 10uM” value was 1.79%.

Turning to `Cn1c(SCC(=O)NCCc2ccccc2)nnc1-c1ccco1`, the “hERG current change (%, negative = inhibition) at 10uM” value stood at -4.63%.

Regarding `Cc1ccc(C(=O)N/C(=C\c2cccs2)C(=O)NCCCn2ccnc2)cc1`, the “hERG current change (%, negative = inhibition) at 10uM” value is given as -70.3%.

For the compound `Cc1cc(NC(=O)CSc2nc3c(cc2C#N)CCC3)no1`, the “hERG current change (%, negative = inhibition) at 10uM” value is listed as 26.7%.

As for `COc1ccc(Cl)cc1NC(=O)CN(C)C(=O)c1cc2c(F)cccc2s1`, the “hERG current change (%, negative = inhibition) at 10uM” value is given as -6.32%.

Regarding `CCOc1ccc(-c2nnc3ccc(SCC(=O)NCc4ccco4)nn23)cc1`, the “hERG current change (%, negative = inhibition) at 10uM” value was -8.72%.

With `COc1ccc(CN2CCCC(CO)(Cc3ccc(F)cc3)C2)c(OC)c1OC` (stereo not shown), the “hERG current change (%, negative = inhibition) at 10uM” value is recorded as -71.1%.

For `CCc1noc(C)c1C(=O)OCC(=O)NC(=O)c1ccccc1OC`, the “hERG current change (%, negative = inhibition) at 10uM” value was 12.5%.

`CN1CCN(CC(=O)Nc2c(C(=O)c3ccccc3)oc3ccccc23)CC1`: the “hERG current change (%, negative = inhibition) at 10uM” value is listed as -78.9%.

In the case of `COc1ccc(C2CN(C)CC2C(=O)c2ccc(C)cc2)cc1Cl` (stereo not shown), the “hERG current change (%, negative = inhibition) at 10uM” value was -63%.

For `CSc1nc(N)n2nc(-c3ccc(Cl)cc3)cc2n1`, the “hERG current change (%, negative = inhibition) at 10uM” value was 5.44%.

`Cn1c(=O)n(CC(=O)O)c(=O)c2c1nc1n2CCCN1CCc1ccccc1`: the “hERG current change (%, negative = inhibition) at 10uM” value is 13.6%.

Consider `Cc1ccc(S(=O)(=O)N2CCN(C(=O)c3ccccn3)CC2)cc1`, for which the “hERG current change (%, negative = inhibition) at 10uM” value is given as 9.2%.

For `CCOc1ccc(CN2CCSCC2)cc1`, the “hERG current change (%, negative = inhibition) at 10uM” value worked out at 2.36%.

Regarding `CCN1CCCC1CNCc1cccc(OC)c1OCc1ccc(F)cc1.Cl` (stereo not shown), the “hERG current change (%, negative = inhibition) at 10uM” value is on record as -69.5%.

For the compound `CCCCC(=O)N1CCN(c2nc3ccc(Cl)cc3s2)CC1`, the “hERG current change (%, negative = inhibition) at 10uM” value is recorded as -71.1%.

Take `O=C(NCCN1CCCCC1)/C(=N\O)c1ccccc1`: the “hERG current change (%, negative = inhibition) at 10uM” value amounted to 5.35%.

As for `Nc1nc(SCC(=O)Nc2ccccc2)nc2nc3c(cc12)CCCC3`, the “hERG current change (%, negative = inhibition) at 10uM” value is -1.5%.

On to `CCOC(=O)c1sc(C)c(C(=O)NC2CCCCC2)c1N`, for which the “hERG current change (%, negative = inhibition) at 10uM” value is -4.79%.

Turning to `O=C(CN1C(=O)C2CC=CCC2C1=O)Nc1ccccc1N1CCCC1` (stereo not shown), the “hERG current change (%, negative = inhibition) at 10uM” value was found to be 6.41%.

Regarding `Cc1noc(C)c1COc1ccc(C(=O)N(C)CCOc2ccccc2)cc1`, the “hERG current change (%, negative = inhibition) at 10uM” value is given as -26.2%.

`COc1cc(CNCCNC(=O)c2nonc2N)ccc1OCc1ccc(Cl)cc1.Cl`: the “hERG current change (%, negative = inhibition) at 10uM” value is on record as -74.4%.

For the compound `COc1ccc(NC(=O)CSc2ccc3nnc(-c4ccccn4)n3n2)cc1OC`, the “hERG current change (%, negative = inhibition) at 10uM” value is -18.1%.

Take `CC(CN1C(C)CCCC1C)OC(=O)c1ccc(Cl)cc1Cl` (stereo not shown): the “hERG current change (%, negative = inhibition) at 10uM” value is reported as -51.7%.

Turning to `Cc1cccn2c(=O)c3cc(C(=O)N4CCOCC4)n(C)c3nc12`, the “hERG current change (%, negative = inhibition) at 10uM” value stood at -32.1%.

Take `Brc1ccccc1OCCOc1cccc2cccnc12`: the “hERG current change (%, negative = inhibition) at 10uM” value is reported as 14.1%.

Consider `COc1ccc(C)cc1NC(=O)C1CCN(C(=O)C2CC(=O)N(c3ccc(C)cc3)C2)CC1` (stereo not shown), for which the “hERG current change (%, negative = inhibition) at 10uM” value is on record as -23.1%.

Regarding `COc1ccccc1N(C(C)=O)C1SC(=O)N(c2ccccc2)C1=O` (stereo not shown), the “hERG current change (%, negative = inhibition) at 10uM” value was 14%.

As for `CC(=O)OC1(c2ccccc2)CCN(C)CC1(C)C.Cl` (stereo not shown), the “hERG current change (%, negative = inhibition) at 10uM” value was determined as 35.4%.

Consider `Cc1ccc(-c2c[n+]3c(n2-c2ccccc2)SCC3)cc1.[Br-]`, for which the “hERG current change (%, negative = inhibition) at 10uM” value was determined as -35.8%.

Turning to `COc1ccc(OC)c(C2=CC(=O)C[C@H](c3ccc4c(c3)OCO4)C2)c1`, the “hERG current change (%, negative = inhibition) at 10uM” value is recorded as -10.6%.

For `CC(C)c1ccc(NC(=O)C(c2ccccc2)N2CCN(C(=O)c3ccco3)CC2)cc1` (stereo not shown), the “hERG current change (%, negative = inhibition) at 10uM” value is given as -69.8%.

On to `COc1ccc(C(=O)NCCc2nnc3ccc(SCC(=O)NCCc4ccc(OC)c(OC)c4)nn23)cc1`, for which the “hERG current change (%, negative = inhibition) at 10uM” value is on record as 0.371%.

In the case of `CCc1nnc(NC(=O)c2ccc(S(=O)(=O)N(CC)Cc3ccccc3)cc2)o1`, the “hERG current change (%, negative = inhibition) at 10uM” value is listed as -12.9%.

Consider `COc1ccc(N2CCN(S(=O)(=O)CCNC(=O)COc3ccccc3C)CC2)cc1`, for which the “hERG current change (%, negative = inhibition) at 10uM” value was 1.17%.

For `CCCCc1oc2c(c(=O)c1C)C(=O)CC(c1ccccc1)C2` (stereo not shown), the “hERG current change (%, negative = inhibition) at 10uM” value is -59.8%.

For the compound `CCc1c(C)nc2cc(-c3cc(OC)cc(OC)c3)nn2c1N1CCN(CCN2CCOCC2)CC1`, the “hERG current change (%, negative = inhibition) at 10uM” value is listed as -33.5%.

Turning to `CCc1ccc(CNC(=O)C2CCC(=O)N(CCc3ccc(Cl)cc3)C2)nc1` (stereo not shown), the “hERG current change (%, negative = inhibition) at 10uM” value is given as -67%.

Turning to `Nc1ccc(C2(c3ccc(N)cc3)OC(=O)c3ccccc32)cc1`, the “hERG current change (%, negative = inhibition) at 10uM” value was -6.43%.

For `Cc1cc2oc3ccc(NCCCn4ccnc4)cc3c(=O)c2cc1C`, the “hERG current change (%, negative = inhibition) at 10uM” value is 6.32%.

Turning to `CCOC(=O)C(=O)Nc1nnc(CCc2ccccc2)s1`, the “hERG current change (%, negative = inhibition) at 10uM” value is reported as 6.37%.

For the compound `O=C(N/N=C/c1ccc(OC(=O)c2cccc(Br)c2)cc1)c1cccnc1`, the “hERG current change (%, negative = inhibition) at 10uM” value is 11.4%.

Regarding `CCOc1ccc(Nc2ccnc3cc(Cl)ccc23)cc1`, the “hERG current change (%, negative = inhibition) at 10uM” value is listed as -7.97%.

As to `Brc1cc2c(cc1/C=N/Nc1nc(N3CCCC3)nc(N3CCOCC3)n1)OCO2`, the “hERG current change (%, negative = inhibition) at 10uM” value is -51.3%.

As for `COc1cccc(N2CCN(C(=O)C3CCC(=O)N(C4CCCCCC4)C3)CC2)c1` (stereo not shown), the “hERG current change (%, negative = inhibition) at 10uM” value is -32.8%.

With `Cc1ccc(-c2nnc(N)o2)cc1`, the “hERG current change (%, negative = inhibition) at 10uM” value is recorded as 9.43%.

On to `Cc1cc2oc(=O)cc(CN3CCC(C)CC3)c2c(C)c1Cl`, for which the “hERG current change (%, negative = inhibition) at 10uM” value is on record as -2.84%.

Consider `CN1CCN(C(=O)c2cc3ccccc3[nH]2)CC1`, for which the “hERG current change (%, negative = inhibition) at 10uM” value is recorded as -3.26%.

`O=C(NCCN1CCOCC1)c1ccccc1-c1ccccc1`: the “hERG current change (%, negative = inhibition) at 10uM” value is 0.439%.

Consider `O=C(NCC1CCCO1)c1ccc(COc2ccc(F)cc2)o1` (stereo not shown), for which the “hERG current change (%, negative = inhibition) at 10uM” value was found to be -5.59%.

In the case of `CN1CCN(C(=O)c2cc3c(s2)-c2ccccc2S(=O)(=O)C3)CC1`, the “hERG current change (%, negative = inhibition) at 10uM” value was 4.14%.

Consider `Cc1ccc(NC(=O)CSCC(=O)N2CCN(Cc3ccc4c(c3)OCO4)CC2)cc1`, for which the “hERG current change (%, negative = inhibition) at 10uM” value is on record as -25.9%.
